Measurements as given in PubChem BioAssay (NCATS).
Records with an inconclusive call do not appear. Calls of active or inactive are those of the source. Unless noted, calls come from the whole dose curve; as a rule, active = well fitted curve in the direction sought with a large enough effect; inconclusive = small, poorly fitted or top-dose-only effect, or another doubt; inactive = no such curve, though single readings can be large; an effect the other way counts as inactive or inconclusive.

Columns and labels:
[1] = qHTS for differential inhibitors of proliferation of Plasmodium falciparum line 7G8 (AID 1815);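 note: parasite growth measured after three days of incubation; plate controls were vehicle wells for no effect and reference inhibitor wells for full effect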
[2] = qHTS for differential inhibitors of proliferation of Plasmodium falciparum line GB4 (AID 1816); settings: Potency: Plasmodium falciparum GB4 proliferation inhibition;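 note: parasite growth measured after 72 h incubation; 0% = vehicle DMSO and -100% = reference inhibitor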
[3] = qHTS for differential inhibitors of proliferation of Plasmodium falciparum line 3D7 (AID 1876);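 note: parasite growth measured after three days of culture; 0% = vehicle wells and -100% = reference inhibitor wells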
[4] = qHTS for differential inhibitors of proliferation of Plasmodium falciparum line D10 (AID 1877);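 note: parasites grown with compound for 72 h before DNA staining; plate controls were vehicle wells for no effect and reference inhibitor wells for full effect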
[5] = qHTS for differential inhibitors of proliferation of Plasmodium falciparum line Dd2 (AID 1882); settings: Potency: Plasmodium falciparum Dd2 proliferation inhibition;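 note: series mostly up to about 29 µM; plate controls were DMSO vehicle for no effect and 0.29 µM artemisinin for full effect; nearly all actives have a fitted effect of over 65% in size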
In short: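 Dd2-infected erythrocytes (0.3% parasitemia, 2.5% hematocrit final) incubated with compound 72 h at 37 C, 5% CO2; lysed with saponin/Triton buffer containing SYBR Green I, incubated overnight in the dark, then read by fluorescence (485/535 nm). Normalized to 0.29 uM artemisinin and DMSO.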

[6] = qHTS for differential inhibitors of proliferation of Plasmodium falciparum line W2 (AID 1883); settings: Potency: Plasmodium falciparum W2 proliferation inhibition;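 note: parasites grown with compound for 72 h before lysis and staining; 0% = vehicle wells and -100% = control inhibitor wells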
[7] = qHTS for differential inhibitors of proliferation of Plasmodium falciparum line HB3 (AID 1886); settings: Potency: Plasmodium falciparum HB3 proliferation inhibition;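 note: parasites grown with compound for 72 h before SYBR Green readout; plate controls were vehicle for no effect and reference inhibitor for full effect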
[8] = biological target: ATP-dependent DNA helicase Q1 (Homo sapiens) (UniProt P46063); assay: qHTS Validation Assay for Inhibitors of RecQ-Like Dna Helicase 1 (RECQ1) (AID 2353);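 note: plate controls were DMSO vehicle for no effect and enzyme-free control for full effect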
In short: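 50 nM RECQ1T1 preincubated 15 min with compound in Tris pH 8.0 buffer with MgCl2, DTT, Tween-20 and 2.5 ug/ml poly(dI-dC); started with 200 nM TAMRA/BHQ-2 forked duplex and 2 mM ATP. Unwinding read as fluorescence (525/598 nm), two reads 2 h apart.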

[9] = Validation screen for small molecules that induce DNA re-replication in MCF 10A normal breast cells (AID 463097); note: 0% is about no effect; nearly all actives have a fitted effect of over 60% in size
In short: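 Read-out is Hoechst total nuclear intensity by fluorescence scanning imager, flagging increased high-DNA-content nuclei. Compounds were incubated with MCF 10A cells for 48 hr (37 C, 5% CO2) before 40 min staining.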

[10] = Quantitative high throughput screen for delayed death inhibitors of the malarial parasite plastid, 96 hour incubation (AID 488745);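 note: luciferase-expressing P. falciparum in erythrocytes at 2% hematocrit and 0.1% parasitemia; series mostly up to about 29 µM; % is set by controls: 0 for no effect and ±100 for the full control effect; nearly all actives have a fitted effect of over 70% in size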
In short: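 Infected erythrocytes were added to compound in Albumax-supplemented RPMI 1640 at 0.1% parasitemia and 2% hematocrit (final), incubated 96 h at 37 C under 5% CO2, then luciferase reagent was added and luminescence measured.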

[11] = Quantitative high throughput screen for delayed death inhibitors of the malarial parasite plastid, 48 hour incubation (AID 488752); note: % is set by controls: 0 for no effect and ±100 for the full control effect; nearly all actives have a fitted effect of over 65% in size
In short: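 Readout is firefly luciferase luminescence from a reporter integrated into the parasite genome, with lower signal taken as inhibited growth. Infected red cells (0.1% parasitemia, 2% hematocrit final) are cultured with compound for one 48 h cycle at 37 C.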

[12] = biological target: M-phase phosphoprotein 8 (Homo sapiens) (UniProt Q99549); assay: qHTS Validation Assay for Inhibitors for MPP8 Chromodomain Interactions with Methylated Histone Tails (AID 488949);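 note: AlphaScreen signal from MPP8 chromodomain bound to biotinylated H3K9me3 peptide; top concentration of the series differs between compounds; % is set by controls: 0 for no effect and ±100 for the full control effect; nearly all actives have a fitted effect of over 55% in size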
In short: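 AlphaScreen proximity signal from streptavidin donor and Ni-chelate acceptor beads (10 ug/mL each) reported binding of MPP8 to trimethyl-K9 H3(1-18) peptide, both at 50 nM. The complex formed 30 min before a 30 min compound exposure at room temperature, in PBS pH 7.4.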

[13] = biological target: Transient receptor potential cation channel subfamily V member 1 (Homo sapiens) (UniProt Q8NER1); assay: HTS Assay for Compounds that Act as Enhancers of the Vanilloid Receptor 1 (AID 488979); note: 0% is about no effect
In short: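 Calcium influx kinetics via Fluo-8 (480/520 nm) in TRPV1-expressing cells, 2000/well cultured overnight at 35.5C. Compound-alone read 3 min (agonist phase), followed by EC20 capsaicin challenge for 2 min (enhancer phase).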

[14] = biological target: Thyrotropin receptor (Homo sapiens) (UniProt P16473); assay: qHTS Assay for Antagonists of the Thyroid Stimulating Hormone Receptor (AID 488980); note: series mostly up to about 58 µM; 0% is about no effect
In short: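 Inhibition of cAMP raised by EC80 TSH (4 nM final) was read by HTRF, with lysate cAMP competing against cAMP-d2 for cryptate antibody after 30 min at room temperature. The cells were transfected HEK293 held in phosphodiesterase inhibitor RO 20-1724 at 70 uM.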

[15] = biological target: Thyrotropin-releasing hormone receptor (Homo sapiens) (UniProt P34981); assay: qHTS for Small Molecule Agonists and Allosteric Enhancers of Human TRH Receptor: Validation Screen for Agonists (AID 493127;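 active = calcium activation more than 3 SD above the typical response in the agonist read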;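 note: intracellular calcium rise by fluo-8 fluorescence before TRH EC20 addition; 0% is about no effect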); settings: TRH receptor agonist cell assay; at 2 µM; hits give high values
In short: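 Cells 2000/well, 10% FCS, 18 h 33.5C/5% CO2 → fluo-8 Ca dye, RT 30 min–1.5 h → FDSS baseline 10 × 1 s → compound added → 230 cycles (1 s/cycle) agonist mode. TRH controls.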

[16] = biological target: Galactokinase (Homo sapiens) (UniProt P51570); assay: qHTS Validation Assay for Inhibitors of Human Galactokinase (GALK) (AID 493189); note: 0% is about no effect
In short: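 Inhibition was measured as remaining ATP, detected by luciferase luminescence after a 1 h room-temperature reaction. Final conditions: 5 nM GALK, 100 uM galactose, 35 uM ATP, pH 8.0 HEPES buffer.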

[17] = Validation screen for small molecules that induce DNA re-replication in SW480 colon adenocarcinoma cells (AID 504364); note: 0% is about no effect
In short: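 250 cells/well; compound pinned in; 48 hr, 37 C, 5% CO2; Hoechst added, 40 min; nuclear fluorescence imaged, 405 ex / 500-530 em; re-replication scored as increase in high-intensity nuclei.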

[18] = biological target: Voltage-gated inwardly rectifying potassium channel KCNH2 (Homo sapiens) (UniProt Q12809); assay: qHTS Assay for Small Molecule Inhibitors of the Human hERG Channel Activity (AID 588834);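 note: top concentration of the series differs between compounds; % is set by controls: 0 for no effect and ±100 for the full control effect; lower thallium flux fluorescence means stronger hERG block; nearly all actives have a fitted effect of over 50% in size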
In short: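 Kinetic FDSS fluorescence; U2OS + hERG BacMam (~100 virus particles/cell); FluxOR Tl+ flux; ~10 min cpd; AC50 (Hill).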

[19] = test system: Zika virus NS2B-NS3 protease; assay: Primary screen GU AMC qHTS for Zika virus inhibitors (AID 1347154);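 note: 0% = no-inhibitor control and -100% = no-enzyme control; nearly all actives have a fitted effect of over 70% in size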
In short: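 Fluorogenic AMC-substrate cleavage by noncovalent NS2B-NS3 protease complex (25 nM, pH 8.0 Tris buffer with Tween 20) followed for 15 minutes at room temperature (~20% conversion). Percent inhibition from ex340/em450 signal change, fitted by 4-parameter Hill equation.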

[20] = Primary qHTS for small molecule stabilizers of the endoplasmic reticulum resident proteome: Secreted ER Calcium Modulated Protein (SERCaMP) assay (AID 1508630); note: % is set by controls: 0 for no effect and ±100 for the full control effect
In short: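 GLuc-SERCaMP-expressing SH-SY5Y cells, pretreated 16 h with compound, are challenged with thapsigargin to empty ER calcium stores; after 4 h, coelenterazine is added directly to the medium and luminescence is imaged.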

Thyrotropin-releasing hormone receptor (Homo sapiens), sequence (P34981 whole entry, looked up): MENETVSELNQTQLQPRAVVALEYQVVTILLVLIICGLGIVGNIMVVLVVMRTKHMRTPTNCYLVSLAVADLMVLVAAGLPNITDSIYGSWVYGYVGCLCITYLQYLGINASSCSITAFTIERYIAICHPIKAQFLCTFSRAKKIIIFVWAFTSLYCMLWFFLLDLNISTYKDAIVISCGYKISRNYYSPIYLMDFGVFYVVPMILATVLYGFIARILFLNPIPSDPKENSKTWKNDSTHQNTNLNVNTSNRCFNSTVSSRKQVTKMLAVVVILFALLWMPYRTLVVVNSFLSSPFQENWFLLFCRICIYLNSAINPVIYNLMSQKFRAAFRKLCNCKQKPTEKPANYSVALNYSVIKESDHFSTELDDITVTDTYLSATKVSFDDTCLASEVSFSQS
Galactokinase (Homo sapiens), sequence (P51570 whole entry, looked up): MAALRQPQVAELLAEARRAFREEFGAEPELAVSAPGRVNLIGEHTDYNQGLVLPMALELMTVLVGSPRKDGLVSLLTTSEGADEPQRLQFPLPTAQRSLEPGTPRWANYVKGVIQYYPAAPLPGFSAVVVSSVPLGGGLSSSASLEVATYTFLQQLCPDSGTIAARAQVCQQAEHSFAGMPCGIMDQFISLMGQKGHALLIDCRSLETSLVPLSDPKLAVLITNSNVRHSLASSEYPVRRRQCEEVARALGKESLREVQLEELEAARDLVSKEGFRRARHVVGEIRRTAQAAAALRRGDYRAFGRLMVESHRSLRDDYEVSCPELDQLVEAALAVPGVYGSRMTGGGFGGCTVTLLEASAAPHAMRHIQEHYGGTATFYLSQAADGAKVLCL
ATP-dependent DNA helicase Q1 (Homo sapiens), sequence (P46063 whole entry, looked up): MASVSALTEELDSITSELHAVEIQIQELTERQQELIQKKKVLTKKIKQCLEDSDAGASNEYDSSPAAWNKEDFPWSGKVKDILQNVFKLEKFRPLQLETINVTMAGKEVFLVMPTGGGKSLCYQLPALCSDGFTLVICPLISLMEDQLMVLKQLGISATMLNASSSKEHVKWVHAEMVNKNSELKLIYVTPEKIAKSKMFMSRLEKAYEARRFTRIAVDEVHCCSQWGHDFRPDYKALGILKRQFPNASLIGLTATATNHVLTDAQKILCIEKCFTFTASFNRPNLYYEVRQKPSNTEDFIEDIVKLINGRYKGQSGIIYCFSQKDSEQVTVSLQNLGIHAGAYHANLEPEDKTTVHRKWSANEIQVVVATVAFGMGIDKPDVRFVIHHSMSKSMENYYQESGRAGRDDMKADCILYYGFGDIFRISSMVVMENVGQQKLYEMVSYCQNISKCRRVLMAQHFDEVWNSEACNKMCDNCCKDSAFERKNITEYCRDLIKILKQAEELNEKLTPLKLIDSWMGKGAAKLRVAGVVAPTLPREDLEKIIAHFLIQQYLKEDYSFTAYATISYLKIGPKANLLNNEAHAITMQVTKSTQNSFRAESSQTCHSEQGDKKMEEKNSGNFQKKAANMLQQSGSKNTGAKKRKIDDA
Transient receptor potential cation channel subfamily V member 1 (Homo sapiens), sequence (Q8NER1 whole entry, looked up): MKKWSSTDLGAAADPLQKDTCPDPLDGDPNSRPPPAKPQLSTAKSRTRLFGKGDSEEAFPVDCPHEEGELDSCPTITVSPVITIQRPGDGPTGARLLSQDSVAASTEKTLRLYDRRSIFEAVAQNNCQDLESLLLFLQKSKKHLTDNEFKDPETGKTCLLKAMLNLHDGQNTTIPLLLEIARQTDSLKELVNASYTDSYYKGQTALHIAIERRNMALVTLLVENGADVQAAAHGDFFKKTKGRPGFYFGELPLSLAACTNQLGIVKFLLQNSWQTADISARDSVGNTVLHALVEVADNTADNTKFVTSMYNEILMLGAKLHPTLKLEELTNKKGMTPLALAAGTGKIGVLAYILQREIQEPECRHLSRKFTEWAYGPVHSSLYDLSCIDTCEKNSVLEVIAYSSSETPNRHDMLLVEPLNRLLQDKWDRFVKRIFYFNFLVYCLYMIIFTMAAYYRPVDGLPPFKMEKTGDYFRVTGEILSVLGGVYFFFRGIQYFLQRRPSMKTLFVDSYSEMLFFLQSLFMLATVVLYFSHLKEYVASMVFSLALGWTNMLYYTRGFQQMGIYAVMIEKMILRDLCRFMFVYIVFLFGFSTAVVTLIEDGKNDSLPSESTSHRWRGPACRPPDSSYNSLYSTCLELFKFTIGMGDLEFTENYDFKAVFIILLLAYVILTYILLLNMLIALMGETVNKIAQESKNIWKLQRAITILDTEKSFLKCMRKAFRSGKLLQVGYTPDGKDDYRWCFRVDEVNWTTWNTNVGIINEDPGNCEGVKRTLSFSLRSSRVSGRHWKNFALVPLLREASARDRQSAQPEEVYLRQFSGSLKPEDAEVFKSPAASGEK
M-phase phosphoprotein 8 (Homo sapiens), sequence (Q99549 whole entry, looked up): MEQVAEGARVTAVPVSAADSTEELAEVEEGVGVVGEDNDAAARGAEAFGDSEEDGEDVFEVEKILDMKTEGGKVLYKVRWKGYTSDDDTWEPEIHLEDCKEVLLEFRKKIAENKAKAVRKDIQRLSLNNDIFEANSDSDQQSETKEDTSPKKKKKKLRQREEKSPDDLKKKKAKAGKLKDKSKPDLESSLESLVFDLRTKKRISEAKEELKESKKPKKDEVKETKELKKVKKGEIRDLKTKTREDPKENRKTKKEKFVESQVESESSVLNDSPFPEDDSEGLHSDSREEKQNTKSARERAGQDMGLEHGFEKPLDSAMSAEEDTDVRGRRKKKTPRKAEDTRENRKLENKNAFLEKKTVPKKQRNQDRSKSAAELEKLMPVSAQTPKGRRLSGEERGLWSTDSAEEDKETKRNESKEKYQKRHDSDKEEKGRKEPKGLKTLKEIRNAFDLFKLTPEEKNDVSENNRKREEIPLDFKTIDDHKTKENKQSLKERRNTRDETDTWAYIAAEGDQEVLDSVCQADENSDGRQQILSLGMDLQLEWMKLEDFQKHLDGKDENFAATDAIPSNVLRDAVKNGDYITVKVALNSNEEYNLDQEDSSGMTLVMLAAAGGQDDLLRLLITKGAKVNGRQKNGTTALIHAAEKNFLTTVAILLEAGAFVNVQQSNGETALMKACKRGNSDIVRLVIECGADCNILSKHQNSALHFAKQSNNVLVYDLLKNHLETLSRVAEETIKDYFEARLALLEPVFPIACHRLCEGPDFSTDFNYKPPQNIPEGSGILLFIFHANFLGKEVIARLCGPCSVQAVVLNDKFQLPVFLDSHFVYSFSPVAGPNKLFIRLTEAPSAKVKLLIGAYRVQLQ
Voltage-gated inwardly rectifying potassium channel KCNH2 (Homo sapiens), sequence (Q12809 whole entry, looked up): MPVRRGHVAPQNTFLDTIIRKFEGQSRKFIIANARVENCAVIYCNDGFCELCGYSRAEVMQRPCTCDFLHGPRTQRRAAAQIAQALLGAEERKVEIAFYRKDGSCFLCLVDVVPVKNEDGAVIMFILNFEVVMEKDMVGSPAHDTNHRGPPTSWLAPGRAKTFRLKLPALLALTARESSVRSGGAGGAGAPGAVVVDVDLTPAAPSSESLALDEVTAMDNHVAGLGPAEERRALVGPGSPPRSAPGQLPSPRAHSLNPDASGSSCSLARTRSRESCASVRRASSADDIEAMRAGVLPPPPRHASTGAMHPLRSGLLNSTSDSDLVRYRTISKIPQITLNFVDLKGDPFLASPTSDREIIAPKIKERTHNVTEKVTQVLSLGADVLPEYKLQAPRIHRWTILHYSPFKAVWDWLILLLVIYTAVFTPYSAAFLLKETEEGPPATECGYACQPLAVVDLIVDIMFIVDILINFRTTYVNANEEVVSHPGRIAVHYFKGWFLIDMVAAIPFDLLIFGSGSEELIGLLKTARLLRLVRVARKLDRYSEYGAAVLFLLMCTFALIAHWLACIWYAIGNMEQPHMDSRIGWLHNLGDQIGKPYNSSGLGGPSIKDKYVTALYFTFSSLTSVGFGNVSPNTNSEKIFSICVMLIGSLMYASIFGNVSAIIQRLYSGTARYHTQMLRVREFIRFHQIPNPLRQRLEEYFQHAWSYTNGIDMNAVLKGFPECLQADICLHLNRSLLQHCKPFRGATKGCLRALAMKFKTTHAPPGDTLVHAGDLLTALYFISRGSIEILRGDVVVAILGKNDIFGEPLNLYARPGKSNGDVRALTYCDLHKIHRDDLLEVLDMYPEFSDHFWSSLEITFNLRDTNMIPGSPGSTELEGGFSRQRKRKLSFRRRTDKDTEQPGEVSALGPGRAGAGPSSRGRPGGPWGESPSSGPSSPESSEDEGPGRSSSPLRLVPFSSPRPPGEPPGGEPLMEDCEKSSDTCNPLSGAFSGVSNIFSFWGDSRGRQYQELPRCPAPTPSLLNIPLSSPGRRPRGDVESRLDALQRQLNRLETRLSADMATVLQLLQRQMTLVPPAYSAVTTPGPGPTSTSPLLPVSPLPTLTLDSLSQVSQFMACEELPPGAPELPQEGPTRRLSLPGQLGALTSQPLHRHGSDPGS
Thyrotropin receptor (Homo sapiens), sequence (P16473 whole entry, looked up): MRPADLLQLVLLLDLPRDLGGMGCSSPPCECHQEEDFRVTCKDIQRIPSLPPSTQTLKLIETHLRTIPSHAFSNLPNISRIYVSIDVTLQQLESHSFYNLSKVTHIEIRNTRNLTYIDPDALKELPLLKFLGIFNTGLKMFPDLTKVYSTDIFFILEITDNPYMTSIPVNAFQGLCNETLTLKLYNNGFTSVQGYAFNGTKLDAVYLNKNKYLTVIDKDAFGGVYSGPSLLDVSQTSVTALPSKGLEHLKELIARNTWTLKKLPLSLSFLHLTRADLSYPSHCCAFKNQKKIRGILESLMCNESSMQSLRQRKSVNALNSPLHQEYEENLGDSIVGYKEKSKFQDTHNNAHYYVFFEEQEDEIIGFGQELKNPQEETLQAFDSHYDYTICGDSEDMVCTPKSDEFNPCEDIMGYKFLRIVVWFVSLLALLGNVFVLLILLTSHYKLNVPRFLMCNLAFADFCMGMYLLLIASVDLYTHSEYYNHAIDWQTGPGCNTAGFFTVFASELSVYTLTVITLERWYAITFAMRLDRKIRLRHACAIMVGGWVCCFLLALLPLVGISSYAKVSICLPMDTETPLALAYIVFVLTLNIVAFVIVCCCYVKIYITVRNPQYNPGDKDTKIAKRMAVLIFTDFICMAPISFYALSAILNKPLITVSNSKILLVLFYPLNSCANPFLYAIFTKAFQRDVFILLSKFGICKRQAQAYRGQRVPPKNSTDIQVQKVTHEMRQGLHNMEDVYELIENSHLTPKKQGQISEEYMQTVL

CCCn1c(=O)c2[nH]c(-c3ccc(OCC(=O)Nc4ccc(C#N)cc4)cc3)nc2n(CCC)c1=O
inactive: Potency [1] | Potency [2] | Potency [3] | Potency [4] | Potency [5] | Potency [6] | Potency [7] | Potency [8] | Potency [9] | Potency [10] | Potency [11] | Potency [12] | outcome [13] | outcome [14] | activation [15] 0.938% | outcome [16] | outcome [17] | Potency [18] | Potency [19] | Potency [20]
